Bioassay records as filed in PubChem BioAssay.
PfHsp40 rescue: restores yeast growth despite PfHsp40 toxicity. S. cerevisiae expressing PfHsp40, growth rescue, ATP luminescence. growth rescue, % at 12.5 µM. 0.68% of 340,000 active; in the data active = growth rescue above about 28%, passing the limit was not always enough;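 note: yeast W303a lacking pdr1 and pdr3 grown in galactose medium; growth measured after three days at 30 °C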
PrP UTR inh: suppresses PrP 5' UTR mRNA reporter expression | cell-based PrP 5' UTR mRNA reporter, plate reader | inhibition, % (test concentration not listed) | 0.35% of 340,000 active | AID 488862; in the data active = inhibition above about 52%; note: 0 = median of the neutral control wells
GDH-TPI counter: inhibits GDH-TPI coupling enzymes, artifact for Mtb FBA screen; GDH-TPI coupled enzyme counterscreen, NADH absorbance; inhibition, % at 4.8 µM; 1.2% of 360,000 active; AID 588335; in the data active = inhibition above about 30%;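 note: 0% = DMSO wells and 100% = wells lacking the enzyme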
PrPC surface inh: cell surface PrPC inhibition, primary TR-FRET screen. inhibition, % at 13.8 µM. TR-FRET read-out. 0.43% of 370,000 active. P04156; in the data active = inhibition above about 24%; note: 0% = median of the test wells and 100% = reference compound wells
Mtb FBA inh: inhibits M. tuberculosis FBA enzyme; inhibition, % at 1 µM; P9WQA3; purified M. tuberculosis FBA, fluorescence read-out; 2.3% of 360,000 active; in the data active = inhibition above about 27%;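 note: 0% = vehicle and 100% = reference inhibitor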
Target sequence (P9WQA3 whole entry, looked up): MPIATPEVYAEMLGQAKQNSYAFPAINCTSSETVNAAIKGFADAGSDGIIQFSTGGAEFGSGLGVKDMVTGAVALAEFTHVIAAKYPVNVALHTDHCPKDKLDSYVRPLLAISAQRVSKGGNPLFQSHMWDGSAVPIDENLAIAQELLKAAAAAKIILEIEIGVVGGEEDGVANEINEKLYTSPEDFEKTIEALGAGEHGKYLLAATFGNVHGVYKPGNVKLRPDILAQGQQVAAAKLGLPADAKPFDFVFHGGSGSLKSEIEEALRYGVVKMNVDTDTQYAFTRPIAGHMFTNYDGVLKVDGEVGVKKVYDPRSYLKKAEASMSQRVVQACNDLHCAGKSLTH
BJeLR viability: BJeLR cell viability loss. inhibition, % (no concentration beside the values). AID 1554. BJeLR (HRASV12) viability, CellTiter-Glo ATP luminescence, 48 h. 0.17% of 300,000 active; in the data active = inhibition above about 50%
The depositor's hits bear a star. Only some compounds are listed: those with a hit (about 4.5% of all), similar ones and a draw of the others.

C=CCN1N=C(/C=C/c2ccc(OC)cc2)CCC1=O was read as PfHsp40 rescue -1, GDH-TPI counter 34*, PrPC surface inh -11, Mtb FBA inh -1 and BJeLR viability 4.
For C[C@@H]1COc2cc(Br)ccc2S(=O)(=O)N1Cc1cn(CC2CCCCC2)nn1 the results were PrPC surface inh -5.
COc1ccc(-n2ncc3c2CC(C)(C)CC3NC(=O)C2=CC(=O)CC(C)(C)O2)cc1 (stereo unspecified) was read as PfHsp40 rescue 1, PrP UTR inh -8, GDH-TPI counter -3, PrPC surface inh 1, Mtb FBA inh 153* and BJeLR viability 15.
For CCCCNC(=O)C1(C(=O)c2ccc(OC)cc2)CC(c2ccccc2C(F)(F)F)=NO1 (stereo unspecified) the results were PrPC surface inh 5.
Screening C[C@@H]1CNC(=O)c2c(C(=O)Nc3ccc(CNC(=O)OC(C)(C)C)cc3)ncn21 returned GDH-TPI counter -8, PrPC surface inh 7 and Mtb FBA inh -3.
CC(=O)Nc1ccc(Nc2nc(C)nc3c2oc2ccccc23)cc1 was read as PfHsp40 rescue 2, PrP UTR inh -11, GDH-TPI counter 22, PrPC surface inh 7, Mtb FBA inh -1 and BJeLR viability 6.
`Cc1ccccc1N=CC1=C(O)c2ccccc2C1=O` gave PfHsp40 rescue 0, PrP UTR inh -49, GDH-TPI counter 46*, PrPC surface inh -5, Mtb FBA inh -4 and BJeLR viability -1.
COc1ccc(OC)c(/C=N/NC(=O)c2nnn(-c3nonc3N)c2-c2cccs2)c1 was read as PfHsp40 rescue 0, PrP UTR inh -19, GDH-TPI counter 13, PrPC surface inh 7, Mtb FBA inh 7 and BJeLR viability 23.
`COc1ccc(C(=O)Nc2ccccc2C(=O)NC(Cc2ccc(O)cc2)C(=O)NNC(=O)c2ccccc2)cc1` (stereo unspecified) gave PfHsp40 rescue -1, PrP UTR inh -17, GDH-TPI counter 3, PrPC surface inh 0, Mtb FBA inh 2 and BJeLR viability -1.
For COc1cccc(N2CCN(C(=O)c3ccc(CS(=O)c4ccc(C)cc4)o3)CC2)c1 (stereo unspecified) the results were PfHsp40 rescue 2, PrP UTR inh 15, GDH-TPI counter 6, PrPC surface inh 15, Mtb FBA inh 6 and BJeLR viability 52*.
`COC(=O)C1=CNC=C(C(=O)OC)C1c1ccc(Cl)cc1` gave PfHsp40 rescue 0, PrP UTR inh -7, GDH-TPI counter 6, PrPC surface inh 0, Mtb FBA inh active and BJeLR viability -9.
Screening COc1ccc2cc(C(=O)C3CCCN(C(=O)CCc4cnn(C)c4)C3)ccc2c1 (stereo unspecified) returned PfHsp40 rescue 1, PrP UTR inh -22, GDH-TPI counter 8, PrPC surface inh 2, Mtb FBA inh 127* and BJeLR viability 4.
COC(=O)[C@]12CCCCC=C1N(Cc1ccco1)C(=O)[C@H](CC(=O)NCc1cccc3ccccc13)C2 was read as PrPC surface inh 2.
`O=C(N/N=C/c1ccc2cccc(OCc3ccccc3)c2n1)c1ccc(Cl)cc1` gave PfHsp40 rescue 1, PrP UTR inh -19, GDH-TPI counter 10, PrPC surface inh 9, Mtb FBA inh 25 and BJeLR viability 2.
`COc1cc2c(cc1OC)C(c1ccc(Cl)cc1)=NCC2` gave PfHsp40 rescue 0, PrP UTR inh -17, GDH-TPI counter 11, PrPC surface inh 1, Mtb FBA inh -1 and BJeLR viability -1.
O=[N+]([O-])c1ccc(O)c(C=Nc2ccc3nc(-c4ccccc4)[nH]c3c2)c1 was read as PfHsp40 rescue 0, PrP UTR inh -36, GDH-TPI counter 21, PrPC surface inh -4, Mtb FBA inh active and BJeLR viability 5.
For O=c1c2ccccc2c(-c2cccc(C(F)(F)F)c2)nn1-c1ccccc1 the results were PfHsp40 rescue 0, PrP UTR inh -23, GDH-TPI counter -7, PrPC surface inh 3, Mtb FBA inh -1 and BJeLR viability 4.
`CC(=O)COc1ccc2cc(-c3ccccc3)c(=O)oc2c1` gave PfHsp40 rescue 0, PrP UTR inh -60, GDH-TPI counter 40*, PrPC surface inh -17, Mtb FBA inh active and BJeLR viability 1.
For COc1ccc(/C=N/Nc2cc(C)nc3ccccc23)cc1 the results were PfHsp40 rescue 2, PrP UTR inh -19, GDH-TPI counter 21, PrPC surface inh -21, Mtb FBA inh 4 and BJeLR viability 20.
For Cc1cccc(C)c1NC(=O)CN(C)CC(=O)N1CC(=O)Nc2ccccc21 the results were PfHsp40 rescue 0, PrP UTR inh -2, GDH-TPI counter 4, PrPC surface inh 6 and Mtb FBA inh 1.
